Laboratory results reported in PubChem BioAssay (EPA / NIEHS).
The source made the active and inactive calls. Rule for the calls: active = hit-call score of the fitted dose curve at least 0.9, where 1 is the maximum; inactive = score below 0.9.

Tests used:
Details in all cases: mRNA level, 48 h; actives raise or lower the signal
[1] = read-out: Heat shock 70 kDa protein 1 (HSPA1A), gene 3303; assay: LTEA_HepaRG_HSPA1A: Life Technologies and Expression Analysis (LTEA) Assay for Heat shock 70 kDa protein 1 (HSPA1A) using HepaRG (AID 2283502)
How it was run: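 HSPA1A induction in human HepaRG liver cells is measured after 48 h of chemical treatment (100 uM maximum, 0.5% DMSO vehicle). Expression comes from qRT-PCR normalized to endogenous controls.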

[2] = read-out: Hypoxia-inducible factor 1-alpha (Homo sapiens) (UniProt Q16665); assay: LTEA_HepaRG_HIF1A: Life Technologies and Expression Analysis (LTEA) Assay for Hypoxia-inducible factor 1 (HIF1A) Trancription factor using HepaRG (AID 2283503)
How it was run: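 HepaRG, 48 h exposure, 8-pt half-log series from 100 uM, 0.5% DMSO vehicle, duplicates. Readout: HIF1A transcript by qRT-PCR (Fluidigm array), housekeeping-normalised. Bidirectional curve fit vs DMSO baseline.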

[3] = read-out: 3-Hydroxy-3-Methylglutaryl-CoA Synthase 2 (HMGCS2), HMGCS2 (gene 3158); assay: LTEA_HepaRG_HMGCS2: Life Technologies and Expression Analysis (LTEA) Assay for 3-Hydroxy-3-Methylglutaryl-CoA Synthase 2 (HMGCS2) using HepaRG (AID 2283504)
How it was run: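 HepaRG, plated 48 h then switched to serum-free induction media; cmpd 8-pt, max 100 uM, 1/2-log, 0.5% DMSO, n=2, 48 h. HMGCS2 mRNA by Fluidigm TaqMan qRT-PCR, ACTB/GAPDH/POLR2A norm; bidirectional fit vs DMSO.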

HGF (gene 3082) = assay: LTEA_HepaRG_HGF: Life Technologies and Expression Analysis (LTEA) Assay for Hepatocyte Growth Facto (HGF) using HepaRG (AID 2283505)
How it was run: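 Read-out is HGF transcript level by qRT-PCR, normalized to three housekeeping genes, fitted bidirectionally against 0.5% DMSO vehicle. Human HepaRG cells received test chemicals for 48 h at up to 100 uM.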

[4] = read-out: Insulin Like Growth Factor 1 (IGF1), IGF1 (gene 3479); assay: LTEA_HepaRG_IGF1: Life Technologies and Expression Analysis (LTEA) Assay for Insulin Like Growth Factor 1 (IGF1) using HepaRG (AID 2283506)
How it was run: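 Using human HepaRG liver cells, IGF1 transcript induction or suppression is measured 48 h after dosing across eight concentrations capped at 100 uM. Values derive from bidirectional concentration-response fitting with DMSO as baseline.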

[5] = read-out: Intercellular Adhesion Molecule 1 (ICAM1), ICAM1 (gene 3383); assay: LTEA_HepaRG_ICAM1: Life Technologies and Expression Analysis (LTEA) Assay for Intercellular Adhesion Molecule 1 (ICAM1) using HepaRG (AID 2283507)
How it was run: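 Readout is qRT-PCR mRNA level, normalized to three housekeeping genes and fitted bidirectionally against 0.5% DMSO vehicle. Human HepaRG cultures received compound for 48 h, top concentration 100 uM with half-log dilutions.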

[6] = read-out: Insulin-like growth factor-binding protein 1 (IGFBP1), IGFBP1 (gene 3484); assay: LTEA_HepaRG_IGFBP1: Life Technologies and Expression Analysis (LTEA) Assay for Insulin-like growth factor-binding protein 1 (IGFBP1) using HepaRG (AID 2283508)
How it was run: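 Thawed HepaRG cells are plated for 48 h, switched to serum-free induction medium, then dosed in duplicate for another 48 h (100 uM top, half-log steps). Lysates in RLT go to qRT-PCR, and gain or loss of signal is fitted relative to vehicle.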

[7] = read-out: Interleukin 6 (IL6), IL6 (gene 3569); assay: LTEA_HepaRG_IL6: Life Technologies and Expression Analysis (LTEA) Assay for Interleukin 6 (IL6) using HepaRG (AID 2283509)
How it was run: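 Differentiated human HepaRG cells, plated 48 h then switched to serum-free induction medium, were exposed in duplicate for 48 h to eight half-log concentrations up to 100 uM in 0.5% DMSO. IL6 mRNA measured by qRT-PCR, normalized to ACTB/GAPDH/POLR2A.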

[8] = read-out: Interleukin 6 Receptor (IL6R), IL6R (gene 3570); assay: LTEA_HepaRG_IL6R: Life Technologies and Expression Analysis (LTEA) Assay for Interleukin 6 Receptor (IL6R) using HepaRG (AID 2283510);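 for AC50: TaqMan qRT-PCR signal normalized to ACTB GAPDH and POLR2A housekeeping genes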
How it was run: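 Concentration-response in human liver HepaRG cells: eight concentrations from 100 uM downward by half-logs, 48 h exposure, 0.5% DMSO vehicle. IL6R mRNA change measured by qRT-PCR and fitted in both directions relative to vehicle.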

[9] = read-out: Potassium channel subfamily K member 1 (KCNK1), KCNK1 (gene 3775); assay: LTEA_HepaRG_KCNK1: Life Technologies and Expression Analysis (LTEA) Assay for Potassium channel subfamily K member 1 (KCNK1) using HepaRG (AID 2283511)
How it was run: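 Differentiated human HepaRG cells in serum-free induction medium were exposed in duplicate for 48 h to 8 half-log concentrations up to 100 uM in 0.5% DMSO. KCNK1 mRNA was measured by TaqMan qRT-PCR, normalized to ACTB, GAPDH and POLR2A, and fitted bidirectionally versus DMSO.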

[10] = read-out: Keratin 19 (KRT19), KRT19 (gene 3880); assay: LTEA_HepaRG_KRT19: Life Technologies and Expression Analysis (LTEA) Assay for Keratin 19 (KRT19) using HepaRG (AID 2283512)
How it was run: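 KRT19 transcript levels, measured by Fluidigm qRT-PCR against three housekeeping genes, are fitted for gain or loss of signal relative to DMSO. Human HepaRG cells receive test chemicals (top 100 uM, half-log steps, 0.5% DMSO) for 48 hours.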

[11] = read-out: JUN Transcription Factor, JUN (gene 3725); assay: LTEA_HepaRG_JUN: Life Technologies and Expression Analysis (LTEA) Assay for JUN Transcription Factor using HepaRG (AID 2283513)
How it was run: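 Human HepaRG liver cells receive test chemicals in 0.5% DMSO for 48 h across an eight-point range topping at 100 uM. Expression changes in JUN are scored in both directions against the DMSO vehicle.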

[12] = read-out: Lipase C (LIPC), LIPC (gene 3990); assay: LTEA_HepaRG_LIPC: Life Technologies and Expression Analysis (LTEA) Assay for Lipase C (LIPC) using HepaRG (AID 2283514)
How it was run: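 Differentiated human HepaRG cells in serum-free induction medium were exposed in duplicate for 48 h to eight concentrations (top 100 uM, half-log steps, 0.5% DMSO). LIPC mRNA was quantified by TaqMan qRT-PCR, normalized to ACTB, GAPDH and POLR2A, with bidirectional fitting versus DMSO.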

[13] = read-out: Lipoprotein lipase (LPL), LPL (gene 4023); assay: LTEA_HepaRG_LPL: Life Technologies and Expression Analysis (LTEA) Assay for Lipoprotein lipase (LPL) using HepaRG (AID 2283515)
How it was run: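 Differentiated human HepaRG cells in serum-free induction medium were exposed in duplicate for 48 h to eight half-log concentrations (top 100 uM) in 0.5% DMSO. LPL mRNA was quantified by TaqMan qRT-PCR, normalized to ACTB, GAPDH and POLR2A.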

[14] = read-out: MicroRNA 122 (MIR122), gene 406906; assay: LTEA_HepaRG_MIR122: Life Technologies and Expression Analysis (LTEA) Assay for MicroRNA 122 (MIR122) using HepaRG (AID 2283516); note: the transcript read is the microRNA miR-122
How it was run: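 HepaRG, 48 h exposure, 8-pt half-log from 100 uM, 0.5% DMSO; TaqMan qRT-PCR; bidirectional fit vs DMSO.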

MYC, MYC (gene 4609) = assay: LTEA_HepaRG_MYC: Life Technologies and Expression Analysis (LTEA) Assay for MYC using HepaRG (AID 2283518)
How it was run: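 HepaRG, ~100,000 cells/well, collagen I; 48 h plating; serum-free induction medium; 48 h dosing, duplicate, 100 uM top, half-log, 0.5% DMSO; total RNA → qRT-PCR MYC; gain/loss fit vs DMSO.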

[15] = read-out: matrix metalloproteinase-3 (MMP3), MMP3 (gene 4314); assay: LTEA_HepaRG_MMP3: Life Technologies and Expression Analysis (LTEA) Assay for matrix metalloproteinase-3 (MMP3) using HepaRG (AID 2283519)
How it was run: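 Differentiated human HepaRG cells, plated 48 h on collagen I, were exposed in duplicate for 48 h in serum-free induction medium to eight half-log concentrations up to 100 uM in 0.5% DMSO. MMP3 mRNA was quantified by TaqMan qRT-PCR, normalised to ACTB, GAPDH and POLR2A.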

[16] = read-out: Paternally Expressed 10 (PEG10), PEG10 (gene 23089); assay: LTEA_HepaRG_PEG10: Life Technologies and Expression Analysis (LTEA) Assay for Paternally Expressed 10 (PEG10) using HepaRG (AID 2283520);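 for AC50: PEG10 transcript by qRT-PCR normalised to ACTB GAPDH and POLR2A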
How it was run: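 Chemicals tested on HepaRG cells for 48 h, highest concentration 100 uM. PEG10 expression assessed by qRT-PCR relative to DMSO control.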

[17] = read-out: Nuclear factor NF-kappa-B p105 subunit (Homo sapiens) (UniProt P19838); assay: LTEA_HepaRG_NFKB1: Life Technologies and Expression Analysis (LTEA) Assay for Nuclear Factor Kappa B Subunit 1 (NFKB1) using HepaRG (AID 2283521)
How it was run: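 Differentiated human HepaRG cells were exposed for 48 h in serum-free induction medium to eight concentrations (top 100 uM, half-log steps, 0.5% DMSO), in duplicate. NFKB1 mRNA was measured by TaqMan qRT-PCR, normalized to ACTB/GAPDH/POLR2A, and fitted bidirectionally against DMSO.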

[18] = read-out: matrix metalloproteinase-10 (MMP10), MMP10 (gene 4319); assay: LTEA_HepaRG_MMP10: Life Technologies and Expression Analysis (LTEA) Assay for matrix metalloproteinase-10 (MMP10) using HepaRG (AID 2283517)
How it was run: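 HepaRG, collagen I, ~100,000 cells/well; serum-free induction medium; 48 h exposure, duplicate, 8-pt half-log to 100 uM, 0.5% DMSO. Readout: TaqMan qRT-PCR, normalized to ACTB/GAPDH/POLR2A; bidirectional fit vs DMSO.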

Measured: AC50

Chain of Hypoxia-inducible factor 1-alpha (Homo sapiens) (Q16665 whole entry, looked up): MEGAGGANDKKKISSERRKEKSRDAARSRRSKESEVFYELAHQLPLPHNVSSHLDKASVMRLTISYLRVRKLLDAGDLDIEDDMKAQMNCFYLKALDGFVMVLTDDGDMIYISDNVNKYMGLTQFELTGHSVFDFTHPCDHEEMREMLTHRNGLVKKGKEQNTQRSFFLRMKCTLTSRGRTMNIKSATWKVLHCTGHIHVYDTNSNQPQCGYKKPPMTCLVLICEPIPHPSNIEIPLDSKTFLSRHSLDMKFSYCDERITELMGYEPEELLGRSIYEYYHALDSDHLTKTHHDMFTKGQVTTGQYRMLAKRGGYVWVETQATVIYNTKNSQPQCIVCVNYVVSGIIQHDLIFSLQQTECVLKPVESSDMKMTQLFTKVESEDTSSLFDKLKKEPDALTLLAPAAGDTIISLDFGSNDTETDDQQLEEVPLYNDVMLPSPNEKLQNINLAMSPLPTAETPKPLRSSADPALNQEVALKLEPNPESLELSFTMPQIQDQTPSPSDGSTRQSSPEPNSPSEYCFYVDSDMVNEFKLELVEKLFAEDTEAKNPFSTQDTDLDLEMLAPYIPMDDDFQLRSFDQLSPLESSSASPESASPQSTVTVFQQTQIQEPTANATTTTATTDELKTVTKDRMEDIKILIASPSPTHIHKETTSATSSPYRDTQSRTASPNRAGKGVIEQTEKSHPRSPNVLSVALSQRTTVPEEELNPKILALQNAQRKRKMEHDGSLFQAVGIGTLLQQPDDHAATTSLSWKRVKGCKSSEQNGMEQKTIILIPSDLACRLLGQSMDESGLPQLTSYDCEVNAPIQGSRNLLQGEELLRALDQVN
Chain of Nuclear factor NF-kappa-B p105 subunit (Homo sapiens) (P19838 whole entry, looked up): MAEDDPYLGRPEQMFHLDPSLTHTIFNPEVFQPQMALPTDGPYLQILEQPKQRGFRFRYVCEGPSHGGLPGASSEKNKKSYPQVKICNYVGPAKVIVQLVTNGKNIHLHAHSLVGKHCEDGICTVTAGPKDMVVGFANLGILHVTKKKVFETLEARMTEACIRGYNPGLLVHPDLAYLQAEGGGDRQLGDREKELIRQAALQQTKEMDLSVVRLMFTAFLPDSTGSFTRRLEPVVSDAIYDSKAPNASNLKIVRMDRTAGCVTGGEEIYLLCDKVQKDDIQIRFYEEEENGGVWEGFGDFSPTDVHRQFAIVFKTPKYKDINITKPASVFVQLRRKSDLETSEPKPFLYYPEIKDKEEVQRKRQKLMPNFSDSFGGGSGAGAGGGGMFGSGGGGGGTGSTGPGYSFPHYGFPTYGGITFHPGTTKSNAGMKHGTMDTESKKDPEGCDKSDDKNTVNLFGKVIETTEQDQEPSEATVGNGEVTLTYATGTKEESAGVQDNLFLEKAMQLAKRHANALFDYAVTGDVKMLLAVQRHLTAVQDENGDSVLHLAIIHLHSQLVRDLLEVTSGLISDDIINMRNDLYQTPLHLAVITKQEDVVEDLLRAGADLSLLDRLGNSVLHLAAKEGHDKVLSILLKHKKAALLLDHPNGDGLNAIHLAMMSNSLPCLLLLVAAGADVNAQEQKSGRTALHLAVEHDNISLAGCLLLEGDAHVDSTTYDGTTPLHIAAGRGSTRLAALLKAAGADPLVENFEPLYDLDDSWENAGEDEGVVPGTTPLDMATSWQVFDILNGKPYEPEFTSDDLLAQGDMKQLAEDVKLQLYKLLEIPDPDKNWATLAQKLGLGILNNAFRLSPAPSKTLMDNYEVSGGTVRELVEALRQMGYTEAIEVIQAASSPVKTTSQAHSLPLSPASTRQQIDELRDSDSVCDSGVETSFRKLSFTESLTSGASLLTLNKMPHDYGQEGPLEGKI

O=C(Nc1ccc(Cl)cc1)Nc1ccc(Cl)c(Cl)c1
inactive: [5] | [8] | [14]
active: [1] 29.1 µM | [2] 72.1 µM | [3] 28.6 µM | HGF (gene 3082) 50 µM | [4] 24.4 µM | [6] 27.7 µM | [7] 23.3 µM | [9] 29 µM | [10] 14.6 µM | [11] 22.8 µM | [12] 15.1 µM | [13] 12.7 µM | MYC, MYC (gene 4609) 28.6 µM | [15] 28.1 µM | [16] 21.8 µM | [17] 12.2 µM

CC(C)(C)c1csc(-c2cc3cc(OCc4ccccc4CC(=O)O)ccc3o2)n1
active: [2] 87.3 µM | [3] 31.6 µM | [4] 12.4 µM | [6] 32.2 µM | [7] 81.3 µM | [8] 50 µM | [11] 78.9 µM | [12] 25.1 µM | [13] 81.8 µM | [14] 90.7 µM | [18] 32.8 µM | MYC, MYC (gene 4609) 32 µM | [15] 85.6 µM | [16] 50 µM
inactive: HGF (gene 3082) | [5] | [9] | [10]

O=C(O)c1ccccc1C(=O)OCc1ccccc1
inactive: [1] | [2] | [3] | HGF (gene 3082) | [4] | [5] | [6] | [7] | [8] | [9] | [10] | [11] | [12] | [13] | [14] | [18] | MYC, MYC (gene 4609) | [15] | [16] | [17]
